The source of these data is PubChem BioAssay AID1159506 (National Center for Advancing Translational Sciences (NCATS), 2015).

Over roughly 59,000 sequences, the read-out has its median near -0.00055; the lowest 2% begin near -2. This excerpt belongs to a sample that is enriched for the lowest values.

A short description of the experiment: Identification of proteins required for the processing of the EWS-FLI1 nascent transcript.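 Note: robust z of luciferase light less the median z of siRNAs with the same seed.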 The following applies: TC32 Ewing sarcoma NR0B1-luc vs CMV-luc (EWS-FLI1 target promoter against control promoter), 48 h; screened at 20 nM (by protocol). On the procedure: Ewing sarcoma (ES) cells depend on the EWS-FLI1 fusion transcription factor for cell survival. Using an assay of EWS-FLI1 activity and genome-wide siRNA screening we have identified proteins required for the processing of the EWS-FLI1 nascent transcript. Parallel genome-wide siRNA-mediated RNAi screens were conducted in Ewing sarcoma TC32 cell lines expressing a luciferase (luc) reporter protein driven by either the promoter of the EWS-FLI1 target gene NR0B1 (TC32-NR0B1-luc) or the CMV promoter (TC32-CMV-luc). Luciferase activity was assessed 48 hours post siRNA-transfection.
Twenty microl of serum-free media containing Lipofectamine RNAiMax (0.05 microl) was added to wells containing siRNA (0.8 pmol). Lipid and siRNA were allowed to complex for 45 min at ambient temperature before addition of 600 cells in RPMI-1640, 20% FBS to yield final transfection mixtures containing 20 nM siRNA in RPMI-1640, 10% FBS. Luciferase expression was measured using OneGlo (Promega, Madison, WI). The genome-wide screening campaign was conducted using Ambion's human genome library version 4.1 (Ambion, Austin TX). This library targets approximately 21000 human genes, three siRNAs per gene. Each siRNA is arrayed in an individual well of a 384-well plate. Parallel transfections were conducted in TC32-NR0B1-luc and TC32-CMV-luc cell lines and luciferase expression (OneGlo, Promega) was assayed 48 h later on a PerkinElmer Envision 2104 Multilabel plate reader (PerkinElmer, Waltham, MA). Qiagen's AllStars Negative control was incorporated on all screening plates for normalization (16 wells per plate). Qiagen, Germantown, MDsiGL4 was incorporated as a positive transfection control (16 wells per plate) on all plates. […] The raw luciferase data for the NR0B1- and CMV-luc screens were normalized and z-score-MAD transformed using standard methods (Chung et al., 2008). The miRNA-like seed sequence of every siRNA was determined and the median z-score for all siRNA sequences with the same seed sequence was calculated. This z-score was subtracted from the z-score associated with each siRNA with that seed sequence to generate a seed-adjusted z-score value (Z) that was used when the results for the three siRNAs corresponding to each gene were compared (Marine et al., 2012)
In the case of UCGUUGUUCAAACCAUUCC against ZEB2, the seed-corrected z-score is -2.94.
For UUGGUAGACACCUCCUUGU against KRT13 the value was 0.268; for AAACGGUCCAGGUAAUUCA against CCND2, -1.57.
UCAUCAUCAAUCACGGACG against BAP1 returned a seed-corrected z-score of -2.03.
With UCGAUAUCAACUUUUGCCG against CEP192, the seed-corrected z-score was -0.779.
The result for UGAAGUUCAGCUACUAGCC against DIMT1 reads -0.104; that for UGCUUGCUCGCAAAAGUCC against TSHZ1, 0.387; that for UACGGGUGCAGUAGUGGUG against RGR, -0.158.
CUAUAGAUGAAGUAGGUGC against EDA had a seed-corrected z-score of 1.41.
The result for ACAGGUGCAAACAAAGAGC against TMEM167B reads -2.18.
The result for UUGAUCAACAUAAUCAAGC against ASB14 reads -0.125; that for AUCGUCAUAUCUACCAUUG against USP34, -1.15; that for UUUUAUUCCCUGUAUCAUG against ZNF619, -2.89.
For UUCGCUGAAAAGAAACUGG against PHRF1 the value was -0.139.
Regarding UUAGGGUCAGGAGCAGACA against CYP2F1, the seed-corrected z-score came to -0.167.
For AAGCUUUAUACUUUCCACC against OR7G3 the value was -0.496.
Sequence UCUAUUUUGACCGAGUAUG against CKAP4 had a seed-corrected z-score of 0.169.
The result for UGCAUUCCCACCAAUGUUG against EIF2B2 reads -0.2; that for UGCUUGAACGUGUCCGUCC against LRRC4B, -0.284.
The result for UGUGCUAUAAGAGAUCCAG against TANC2 reads -0.454.
The result for UAUUCGCACAGGCUGAUUC against BBS12 reads 0.0215; that for AUACUUGCAAACAAACUCC against RREB1, -1.3; that for UUUGAUGAUCUGUAAGGCC against CNOT10, -2.03.
Sequence UUCUUUCAAAUUUCGGUUG against SOX13 registered a seed-corrected z-score of 0.262.
In turn, UGUGGAUUUUGGAUGCAGC against XKR5 yielded a seed-corrected z-score of -0.21.
As to UUUCCAUAGGAGACGAUGC against CTSG, the seed-corrected z-score was 0.0794.
The sequence UGGUUAUUAACCACGAAAC against DACH2 displayed a seed-corrected z-score of -2.55.
In the case of UGUGCGAGAACAUUCCUGC against HIP1R, the seed-corrected z-score was 0.0278.
For UUUCAUCUCAUCGAGGAAG against LDOC1 the value was -2.02; for AGUGAUGAAAGCAAAGUAG against KCNK16, 0.908; for UGUCGUUCAAGGGUCUUCC against IFNE, -0.372.
For UUCGAAGCAUCUUUUGGGC against RPL7P9 the value was -2.28; for AAAGGAAAGAUGACAGUAU against OR4N5, 0.213.
For UAUCAUUGCGUGUUGCUGC against BBOF1 the value was 0.0553; for UGUAGGUGUAGGCUGUUCG against RFX2, -4.23; for UCCUUCACAAACAUGUCCC against SDK1, 0.154.
As for AACAGGACAAUUUUAGCAC against OR1L1, the seed-corrected z-score is -2.6.
AACUCUUCUAUGUCGAAUG against ZNF551 showed a seed-corrected z-score of -0.267.
For AAAGAAGGAAUUGAGAUUC against RAPGEF3 the value was 0.508; for UUAAAGACUUCAUAAAAGC against SLC25A3, -0.603; for UGGUCAAUCUGUUCAAUGG against C16orf70, -13.9.
Sequence UCUGUAACAUGCGGAGUUC against M1AP yielded a seed-corrected z-score of -0.631.
The result for ACAGCUAUCACUGCAUGCC against OR14J1 reads -3.81; that for UCAAUGACAGCUAAUAGCC against ARL13A, -1.36; that for UUAGUAGUGACAUUUCGGG against MRE11A, -0.0144.
Regarding ACAAUUUCAAGCUCCUGUC against MAGOHB, the seed-corrected z-score amounted to -1.58.
On to AAGGUUGAGAGAUGUAGCU against SPANXA1, for which the seed-corrected z-score stood at 1.05.
The sequence UUCUAAGAAAGCGAGCUGC against EID2B yielded a seed-corrected z-score of -0.614.
Sequence UCAACAUUAGGUUUCUUAG against TAF9B had a seed-corrected z-score of 0.431.
For AAUCUUCAAACAGCCGCUC against CHRNA3 the value was -2.52.
UCUUCAAUAAUGUGCAUCC against SEMA4G: the seed-corrected z-score is 0.069.
The result for UUUGCUGGUAUUCUUCACC against ACYP2 reads 0.0336; that for UACCCAUAUAUUUAAAGCC against PQLC3, 0.395.
AAAAGGUAAACAGUGCUGG against HCAR1 showed a seed-corrected z-score of -2.61.
The result for UGUUCCUUUAUUGUAGCCC against ALG13 reads 0.155; that for AAUGUUAACGAUGAAGAAG against ADRB2, 0.292.
The result for UCUGUUGGUACUGUGCAGG against PPA1 reads -1.37; that for UAACUUCAAACCGAUUUCU against TRMU, -0.389; that for UACUAACUUUUCGAUGUCC against MX2, 0.257.
As to AUUUUGAACAUGUUUGCUG against NAPA, the seed-corrected z-score worked out at 0.31.
The result for UCUGGUACUGUGAAGGGUC against TSPYL5 reads 0.606; that for UAUGUACAGAGACACCAGG against MC5R, -2.92; that for AGAGCACUGAGUAGAAUGC against MFSD9, -1.44.
Regarding UCCUGGUUAAAUAGGAAGG against BLID, the seed-corrected z-score is -0.822.
The result for AAGGUGUUUCGAGUUAUGC against POLR2J reads -0.205.
For UAGCUGUGAACAGUACCCG against MPL the value was -2.07.
The result for UGUUCAGUUGCUAAAAUGG against KLRC1 reads 0.773; that for UUCAGUUUAAAAUCGUUUC against CENPL, 0.133.
Turning to AUCGCUUUGAGGUUAGAGG against SYT3, the seed-corrected z-score was -0.878.
The result for UUAGAUCCAUGCUAUAAGC against PMS2P12 reads -0.142; that for UCUGUUCGAUCAUCCGUGC against ACP6, -0.281; that for UUGUAAGCUGGAUCGAUCC against ACACB, 0.0997.
For AAUGAGACGACGGAUGAAC against C19orf25 the value was -0.471; for UUCAAGUUUGUUCUCAGAC against GOLGA6L7P, -0.298; for UGGAGUUCUUAUAAAAUGC against C15orf43, -0.277.
Take UUGUCUUUCCGGCUAAAGC against ZFP64: the seed-corrected z-score was -1.36.
As to AAUGAUCACACCUAAGCCC against USH2A, the seed-corrected z-score was -3.89.
Regarding UUUGCAUUCAUAAAGAAUU against ING3, the seed-corrected z-score came out at -0.246.
Regarding UGCAUCUUCUCUUAUGUGC against C16orf90, the seed-corrected z-score was -1.02.
For UUAGCUGUGAGUGCUUUCC against TNFRSF11A the value was -2.35.
In the case of UUAAUCGGCACAGCUGUUC against RSBN1, the seed-corrected z-score is -0.543.
The sequence UUGGGUCCGACAGUGAAGA against FAAP20 had a seed-corrected z-score of 0.502.
The result for UUGGGCAUAAUGGAAGCUG against EIF2B2 reads -1.39; that for UUCCUUAGCAGGUAUCGCG against PDZD7, 0.373.
For UAAGAUUGGAGAGAUUGCC against SLC10A4 the value was 0.287; for UAGAUUCUCGUGCACAGCC against KIFC3, 0.0224.
The result for UCGGUUGUAUAUGUCAUCC against KIAA0100 reads 0.141; that for UUCGUUAGUUGUUCUAGGC against RB1CC1, -2.96; that for UAUAUGACACCUGCUGUGG against NGFR, -1.33.
For the sequence AAAGAGAUAAUGUUCCUCC against FAM180B, the seed-corrected z-score is 0.869.
With AUGUUUGACAUUGUCCACG against KPNA2, the seed-corrected z-score was -2.38.
Take UGCAGUACCAGGUUCAGGG against DOK1: the seed-corrected z-score was 0.361.
In the case of AACGGAAAUGCUGACAUCG against EPRS, the seed-corrected z-score was -0.386.
Take UCCGGUUUAUAUUUGGUGC against EPSTI1: the seed-corrected z-score worked out at -0.285.
The result for AGUUUAGCUAUGACAAUGG against C2orf66 reads 0.917; that for UGAAAGCGCAGAUCUGUCU against HIST1H3G, -0.148.
The result for AUUGUGACUAUUAUGAGUC against MTND5P10 reads -0.792; that for AUCUGCAUAAUGCACAUUC against SLC15A5, -2.92; that for UUCGAUCAAAAUACAAGGC against GLDN, -0.856.
The result for UGAGCCUUGAGUGCACUGG against LOC729047 reads 0.713; that for AAACUUGCGAUCUCAUAUG against FBXW12, -0.183; that for ACUUUUUACCUCCUCAUUC against OR4E2, 1.72.
For the sequence UGUGGGUUAAAAGUCAGCA against CDK4, the seed-corrected z-score is -1.59.
UCUGUUCCAAUACUGCUUG against CD209 displayed a seed-corrected z-score of -0.501.
In turn, UUUCAGCUGCGCUCGGUUC against GOLGA6L2 came in with a seed-corrected z-score of -3.72.
The result for UAUCGCUCCUGACUAUUGC against PPP1R10 reads -0.157.
In turn, UUUGGUGCACGUAACUUGG against C6orf203 yielded a seed-corrected z-score of -2.05.
The result for UCUUGGUCCUCUGGCAGUC against TMEM116 reads -0.118; that for UAGCAUACUAUUGUCCUGC against MRPL42, 0.102; that for UCUUGAAUUGAGCAAGUCC against MGAT5, 0.401.
For AACUGGACUGGAAUUGUUU against CXCR1 the value was -0.419.
Sequence UAGAGGCACCGAGUCAACG against DBF4B had a seed-corrected z-score of 0.153.
For UAUGUGCUUACUAGGGUCA against SSR3 the value was -0.244.
For AUUCCUGACAUUCACAUGC against ZNF439, the seed-corrected z-score was 0.169.
The result for AGUGGGUAGAUUCCAUUCC against NRBP2 reads -2.82; that for AGUGGAUACAUAGCUGUCU against ZBTB45, -0.6.
The result for UAUCGAUUUGGGUCGUAGC against GNL1 reads 0.128; that for UUGACUAUAACCUGAAGCC against OTX2, -2.79; that for UAAGGUUCGGAUAUGGGUA against C9orf24, -0.108.
UUGGUGAAUAGUCUCUUUC against RPS2P45 came in with a seed-corrected z-score of -0.275.
The result for AUAGUUGACAUUCCGAACC against CDK5RAP3 reads 0.941; that for UAGUAAAUGAACGAAGGCG against MAD2L1, 0.0839.
For AAAGUGCCCAAAACGAUGG against ATP2B3 the value was 0.438.
UUAUAAAAUUUGGUGAUGG against CNNM2 displayed a seed-corrected z-score of -2.17.
Consider UUAGAUUGCACAAUCCUGU against DMRTC1, for which the seed-corrected z-score was 0.235.
UUCCAUAUUACCGAGGUCC against ALCAM had a seed-corrected z-score of 0.291.
The result for UAGAGUUCCAGCUAGGGUG against CTRL reads -0.507; that for UAGCCUAUCAAUGAAACCU against ZNF222, 0.694; that for AAUCCCAAAACCUUCUCGC against TPRG1L, -2.07.
For UAUUGUAGAUUGAACAGCC against NSMCE2 the value was 0.561; for UACAGUUCAUCAAUCGUCA against APOA1BP, 0.829; for UUCUGAUCCUGGAUGUUGC against R3HDM1, 0.205.
For UUUCGUAUUCUGAGGACCG against DLGAP5 the value was 0.243.
